Compound activity as filed in PubChem BioAssay.
PI4K2A inh = blocks human PI4K2A kinase activity; Q9BTU6; purified PI4K2A, ADP-Glo luminescence, 1 h; stronger effect = lower value; activity change, negative = inhibition, % at 76.9 µM; 420,000 compounds, 0.13% hits; in the data active = activity change below about -50%; inconclusive = mostly about -30% to -49%
Target sequence (Q9BTU6 whole entry, looked up): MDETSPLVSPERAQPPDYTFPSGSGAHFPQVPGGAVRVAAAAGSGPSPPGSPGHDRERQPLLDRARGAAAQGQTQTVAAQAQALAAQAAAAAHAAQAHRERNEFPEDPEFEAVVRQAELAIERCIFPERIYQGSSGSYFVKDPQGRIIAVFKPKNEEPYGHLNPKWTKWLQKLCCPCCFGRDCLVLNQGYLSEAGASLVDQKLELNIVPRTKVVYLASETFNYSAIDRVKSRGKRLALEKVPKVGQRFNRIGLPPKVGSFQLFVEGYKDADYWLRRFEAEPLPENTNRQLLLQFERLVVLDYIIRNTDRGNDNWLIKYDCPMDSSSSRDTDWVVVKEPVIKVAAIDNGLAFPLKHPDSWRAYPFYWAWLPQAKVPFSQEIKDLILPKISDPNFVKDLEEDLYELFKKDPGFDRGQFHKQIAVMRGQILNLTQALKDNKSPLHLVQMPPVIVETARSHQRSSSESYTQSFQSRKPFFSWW
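ADP-Glo luminescence measured ADP generated by PI4K2A enzyme (4 ug/mL before mixing) with 1.2 mM PI substrate (pre-mix) and 300 microM ATP (pre-mix). Tris pH7.5 buffer with MgCl2, Triton X-100; 1 h reaction at ambient temperature.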
Nrf2 inh = blocks Nrf2 signaling; A549 ARE-Fluc reporter, luciferase luminescence, 18-24 h; Potency, µM (doses to about 46 µM), actives largely listed as inhibitors; 360,000 compounds, 2.1% hits; AID 504444; also: nearly all actives have a fitted effect of over 60% in size
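Quantitative HTS in A549 cells stably bearing an antioxidant response element-firefly luciferase construct. Inhibition of Nrf2-driven transcription was scored by luminescence after 18-24 h of compound exposure at 37 °C.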
KB-3-1 cytotox = KB-3-1 parental cell cytotoxicity; 400,000 compounds, 1.4% hits; AID 1347075; Potency, µM (titrated, usually from 46.1 µM), hits mostly cytotoxic; KB-3-1 viability, CellTiter-Glo ATP luminescence, 72 h; also: nearly all actives have a fitted effect of over 60% in size
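Cells are dispensed, compounds pinned in, plates held at 37 °C for 72 h, then CellTiter-Glo is added and luminescence read after 10 minutes. Cell line: parental KB-3-1 in phenol-red-free DMEM, 10% FBS.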
KB-V1 MDR tox = KB-V1 MDR subline cytotoxicity. 400,000 compounds, 3.4% hits. KB-V1 MDR cells viability, CellTiter-Glo, 72 h. Potency, µM (series often up to 46.1 µM), usual class: cytotoxic; also: nearly all actives have a fitted effect of over 60% in size
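qHTS viability screen in drug-selected KB-V1 MDR cells: 72 h compound treatment at 37 degrees C, ATP luminescence end point.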
A549 viability = A549 cytotoxicity, counter-screen for Nrf2 inhibitors; A549 ARE-Fluc cells, CellTiter-Fluor viability, 18-24 h; Potency, µM (top dose mostly 46 µM), usual class: inhibitors; 390,000 compounds, 0.16% hits
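A549 ARE_Fluc cells in 5% FBS OPTI-MEM were exposed to compounds in concentration-response for 18-24 h at 37 deg C. Viability was read by CellTiter-Fluor fluorescence (Ex 405/Em 525) after 30 min, before the luciferase read.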
Giardia kill = kills Giardia lamblia | Giardia lamblia trophozoite viability | activity change, % at 7.66 µM, hits read low | 340,000 compounds, 0.15% hits; in the data active = activity change below about -80%; inconclusive = between about -30% and that limit;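 also: parasites exposed to compound for two days anaerobically before the ATP read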
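Each well holds 100 Giardia trophozoites and compound. After two days (48 hrs) at 37 deg C in anaerobic conditions, ATP is quantified by luminescence.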
Hits are given with their value; . = inactive; ? = inconclusive; / = no result given. Compounds with a hit are over-represented: about 5.7% of the library has one in this group of screens. Unless noted, calls follow the shape of the dose curve; as a rule, active = well fitted curve in the direction sought with a large enough effect; inconclusive = small, poorly fitted or top-dose-only effect, or another doubt; inactive = no such curve, though single readings can be large; an effect the other way counts as inactive or inconclusive.

SMILES	PI4K2A inh	Nrf2 inh	KB-3-1 cytotox	KB-V1 MDR tox	A549 viability	Giardia kill
CCCCN(C)/C=N/c1c(C#N)cnn1-c1ccc(C)cc1	.	?	?	5.8µM	.	.
CC(C)CNC(=O)c1ccccc1NC(=O)CCSc1ccccc1	.	.	.	20.6µM	.	.
O=C(COc1ccccc1Cc1ccccc1)Nc1cccc(S(=O)(=O)N2CCOCC2)c1	.	?	?	5.2µM	.	.
O=C(NNC(=S)NC1CCCCC1)c1cccs1	.	.	.	23µM	.	.
COc1ccccc1COC(=O)Nc1c(C)nn(C)c1Cl	.	.	.	23µM	.	.
COc1cc(C(=O)N2CCN(c3cccc(C)c3C)CC2)cc(OC)c1OC	.	?	0.82µM	2.6µM	.	.
Cc1ccc(N=C2NC(=O)CS2)cc1C	.	?	?	9.2µM	.	.
N#Cc1ccc(CN2CCN(C(=O)c3ccccc3)CC2)c(Cl)c1	.	?	.	21µM	.	.
COc1ccccc1N1CCN(S(=O)(=O)c2ccc3c(c2)n(C)c(=O)c(=O)n3C)CC1	.	/	/	/	/	/
CCCCn1c(=O)nc2n(-c3ccccc3)c3ccccc3cc-2c1=O	.	/	?	10µM	.	.
CCc1ccc(C(=O)COC(=O)c2cc([N+](=O)[O-])ccc2NCCO)cc1	.	7.3µM	.	?	15µM	.
Cc1cc(C)c(C)c(N=Nc2nc3ccccc3n2C)c1C	.	?	?	?	.	.
CC(=O)c1cccc(NS(=O)(=O)c2c(C)noc2C)c1	.	.	.	.	.	.
COc1ccc(NC(=S)N(CCc2c(C)[nH]c3ccc(C)cc23)Cc2cccnc2)cc1	.	20.6µM	.	.	?	.
Clc1nc(-c2ccccn2)nc2scc(-c3ccccc3)c12	.	.	?	12µM	.	?
COc1ccccc1OCCCn1c(=O)sc2ccccc21	.	.	.	14.6µM	.	.
CN1/C(=C\C(=O)COC(=O)c2ccco2)C(C)(C)c2ccccc21	.	?	.	?	?	.
O=C(c1cccs1)N1CCc2c([nH]c3ccccc23)C1c1ccc(Cl)cc1 (stereo not drawn)	.	.	11.6µM	11.6µM	?	.
COC(=O)[C@]12C[C@H](CC(=O)NCc3ccc(C)o3)C(=O)N(Cc3ccco3)C1=C[C@H](C1CCCC1)O[C@@H]2C	.	/	/	/	/	/
CCOc1ccc(N(Cc2cc3ccc(C)cc3[nH]c2=O)S(=O)(=O)c2ccccc2)cc1	.	.	16.4µM	.	.	?
C=CCc1cccc(/C=N/NC(=O)CNc2ccccc2)c1O	.	?	.	.	?	.
COC(=O)c1cc(NC(=O)c2cc(C(C)(C)C)nn2Cc2ccc(F)cc2)ccc1N1CCOCC1	.	13µM	.	?	.	?
O=C1CC(c2ccc3c(c2)OCO3)c2cc3c(cc2N1)OCCO3 (stereo not drawn)	.	.	.	.	.	.
CCOC(=O)N1CCC(NC(=O)c2cc3sccc3n2CC)CC1	.	?	.	23.1µM	?	.
CC1=Nc2ccccc2/C1=C/c1nc(-c2ccc(C)s2)oc1O	.	.	.	?	.	.
SMILES	PI4K2A inh	Nrf2 inh	KB-3-1 cytotox	KB-V1 MDR tox	A549 viability	Giardia kill
Cn1c(CNc2ccc(Br)cc2)nc2ccccc21	.	?	?	14.6µM	.	.
O=C(/C=C/c1cccs1)Nc1ccc(Br)cn1	.	?	1.3µM	0.37µM	?	.
COCCCOc1cc(C[C@@H](C[C@H](N)[C@@H](O)C[C@H](C(=O)NCC(C)(C)C(N)=O)C(C)C)C(C)C)ccc1OC	.	/	/	/	/	/
O=C(CS(=O)(=O)c1cn(Cc2cccc(F)c2)c2ccccc12)N1CCOCC1	.	.	.	23µM	.	.
C/C(=N/NC(=O)c1nnn(-c2nonc2N)c1-c1ccccc1)c1ccc2c(c1)OCO2	.	.	.	.	.	.
COc1ccc(N2CCN(C(=O)c3c(-c4ccccc4)noc3C)CC2)cc1	.	.	.	.	.	.
